UCHL1 inh: inhibitors of human UCHL1 deubiquitinase; Ubiquitin carboxyl-terminal hydrolase isozyme L1 (Homo sapiens), P09936; purified UCHL1, Ub-rhodamine cleavage fluorescence; inhibition, % at 20 µM; 47,000 tested, 0.2% active; AID 1645859, 2021
USP8 block: inhibitors of human USP8 deubiquitinase. purified USP8, Ub-rhodamine cleavage fluorescence, 30 min. 47,000 tested, 4.2% active. inhibition, % at 20 µM. Ubiquitin carboxyl-terminal hydrolase 8 (Homo sapiens), P40818. AID 1645853, 2021
Target sequence (P40818 whole entry, looked up): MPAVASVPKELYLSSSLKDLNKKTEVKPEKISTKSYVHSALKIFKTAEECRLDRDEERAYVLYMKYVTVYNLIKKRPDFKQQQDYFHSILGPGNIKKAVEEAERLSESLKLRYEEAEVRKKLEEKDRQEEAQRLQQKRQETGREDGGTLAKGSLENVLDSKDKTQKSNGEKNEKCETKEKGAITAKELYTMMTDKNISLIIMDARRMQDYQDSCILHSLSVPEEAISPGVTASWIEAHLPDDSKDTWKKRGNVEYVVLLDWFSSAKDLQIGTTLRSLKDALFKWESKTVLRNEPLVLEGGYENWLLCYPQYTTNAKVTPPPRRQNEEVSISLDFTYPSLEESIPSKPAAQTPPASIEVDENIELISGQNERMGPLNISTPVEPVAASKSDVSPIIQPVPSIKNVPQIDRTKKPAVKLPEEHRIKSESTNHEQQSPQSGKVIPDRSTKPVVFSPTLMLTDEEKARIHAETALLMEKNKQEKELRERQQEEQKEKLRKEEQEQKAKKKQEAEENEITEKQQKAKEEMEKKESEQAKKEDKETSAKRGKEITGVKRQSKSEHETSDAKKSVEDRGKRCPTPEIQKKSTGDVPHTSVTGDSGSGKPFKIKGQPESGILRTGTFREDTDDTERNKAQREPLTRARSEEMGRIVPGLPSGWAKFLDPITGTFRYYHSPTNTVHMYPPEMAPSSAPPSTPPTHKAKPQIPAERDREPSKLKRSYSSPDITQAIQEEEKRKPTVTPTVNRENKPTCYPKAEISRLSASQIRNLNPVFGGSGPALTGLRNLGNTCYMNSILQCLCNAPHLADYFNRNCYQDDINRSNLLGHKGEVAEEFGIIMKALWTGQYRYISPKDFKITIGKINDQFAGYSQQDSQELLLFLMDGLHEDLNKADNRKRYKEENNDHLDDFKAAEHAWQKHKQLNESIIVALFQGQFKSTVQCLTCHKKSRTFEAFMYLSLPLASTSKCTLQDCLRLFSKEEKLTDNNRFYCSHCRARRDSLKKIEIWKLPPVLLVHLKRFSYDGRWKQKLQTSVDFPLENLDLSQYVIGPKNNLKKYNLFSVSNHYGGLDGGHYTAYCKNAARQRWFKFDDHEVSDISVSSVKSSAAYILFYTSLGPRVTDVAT
USP7 inh: inhibitors of human USP7 deubiquitinase; purified USP7, Ub-rhodamine cleavage fluorescence; inhibition, % at 20 µM; Ubiquitin carboxyl-terminal hydrolase 7 (Homo sapiens), Q93009; 47,000 tested, 0.3% active
USP10 block: inhibitors of human USP10 deubiquitinase; 47,000 tested, 1.1% active; purified USP10, Ub-rhodamine fluorescence, 60 min; inhibition, % at 20 µM; Ubiquitin carboxyl-terminal hydrolase 10 (Homo sapiens), Q14694
* = called active by the depositor; nt = not tested or not shown. Rows were chosen to be rich in hits. Some 4.6% of all compounds tested hit in one or more screens of this group. Cut-off read from the data, not from the text of the source: active = inhibition above about 30%; inactive = the rest.

SMILES | UCHL1 inh | USP8 block | USP7 inh | USP10 block
Cc1ccc(S(=O)(=O)N2CCC3(CC2)NC(=O)c2ccccc2N3)cc1C | 2.6 | 7.2 | 5.1 | 1.2
CCOc1ccc(NC(=O)Cn2c(=O)n(CCC(=O)NCc3ccccc3OC)c(=O)c3ccccc32)cc1 | 1.1 | 32.4* | 11.9 | 33.6*
C[C@]12CN(CCN3CCCC3)C[C@H]1NC(=O)c1ccccc1C2=O | -3.5 | -3.2 | -0.1 | -3.3
N=C1/C(=C/c2cn(Cc3ccc(F)cc3)c3ccccc23)C(=O)N=C2SC(Cc3ccccc3)=NN12 | -5.0 | 74.2* | 10.7 | 34.0*
O=C(c1ccc2cc[nH]c2c1)N1CCC(Nc2cccnc2)C1 (stereo not given) | 20.6 | 83.2* | -29.2 | 10.0
Cc1cccc(Nc2cncc(C3CCCN3S(=O)(=O)N3CCOCC3)n2)n1 (stereo not given) | 1.8 | 10.0 | 3.9 | -4.3
O=C(Nc1ccc(NS(=O)(=O)c2cccc(C(=O)N3CCCc4ccccc43)c2)cc1)c1ccccc1 | 6.7 | 4.3 | 8.4 | 10.8
O=C(C1CN(C(=O)c2ccccc2Br)c2ccccc2O1)N1CCOCC1 (stereo not given) | 2.2 | 0.6 | 3.8 | -10.9
Cc1nn(-c2ccc(Cl)cc2)c2[nH]c(=O)c(CNCCc3ccccc3)cc12 | -0.2 | 78.3* | 0.2 | 4.1
O=C(NC1CCCCCC1)c1cccc(S(=O)(=O)Nc2cc(C(F)(F)F)ccc2Cl)c1 | 6.2 | 26.4 | 2.1 | 52.5*
Cc1nn(C)cc1S(=O)(=O)Nc1cnn(Cc2cccc3ccccc23)c1 | 3.5 | 85.9* | 0.1 | 2.0
O=C(CN1CCOCC1)Nc1ccc(NC(=O)c2ccc(Cl)cc2)cc1 | 68.7* | -5.5 | -3.5 | 0.8
O=C(Cn1c(=O)n(Cc2ccc(F)cc2)c(=O)c2sccc21)Nc1cccc(Cl)c1 | 4.2 | -0.8 | -1.2 | 18.8
Cc1nc(-c2ccccc2F)sc1C(=O)NCc1ccc(S(N)(=O)=O)cc1 | -4.4 | -126.1 | -6.9 | 0.6
O=c1cc(-c2ccc(O)c(O)c2)oc2cc(O)cc(O)c12 | 24.8 | 31.4* | 10.7 | 36.0*
O=C(Cn1c(=O)n(CC(=O)NC2CCCC2)c(=O)c2ccccc21)Nc1cc(Cl)ccc1Cl | 3.7 | 31.6* | 8.5 | 19.2
COC(=O)Cn1c(=O)c2c(nc3n2CCCN3c2cccc(C)c2)n(C)c1=O | -0.8 | -47.8 | -2.6 | -1.8
COc1ccc(CN2C(=O)N[C@@H](CCC(=O)Nc3ccc(OC)cc3)C2=O)cc1 | 1.2 | 12.2 | 5.6 | 2.1
CCn1cc(C(=O)N2CCCCCC2)c(=O)c2cc(S(=O)(=O)N3CCCCCC3)ccc21 | -7.9 | -9.5 | -6.3 | -4.5
COc1cccc(C(=O)Nc2ccc(SC(C)C(=O)Nc3ccc(C(N)=O)cc3)cc2)c1 (stereo not given) | 0.6 | 15.3 | 7.4 | 36.0*
COc1ccc(C(=O)N2CCC(Nc3cccnc3)C2)c(OC)n1 (stereo not given) | -4.0 | 62.4* | -12.1 | -5.3
COc1ccc(-c2ncc(-c3ccc([N+](=O)[O-])cc3)o2)cc1 | -71.4 | -11.6 | -83.7 | -5.1
CC(C)Cn1c(=O)c2nscc2n(CC(=O)Nc2ccccc2)c1=O | 14.8 | 62.7* | -42.3 | -9.1
Cc1nn(-c2ccc(Cl)cc2)c2[nH]c(=O)c(CNc3ccccc3)cc12 | 2.2 | 80.1* | 5.2 | 6.3
Fc1ccc(Nc2nc(NCCCn3ccnc3)nc3[nH]ncc23)cc1 | -3.5 | -2.8 | 0.1 | -8.1
SMILES | UCHL1 inh | USP8 block | USP7 inh | USP10 block
COc1ccc(Cc2nnc(NC(C)c3ccccc3)[nH]c2=O)cc1 (stereo not given) | 3.5 | 67.2* | 15.3 | 30.9*
Cc1cccc(-n2cnc(C(=O)NCc3ccc(F)cc3)c2)n1 | 2.5 | 34.0* | 1.4 | 3.7
Cc1cccc(NC(=O)Cn2cnc(-c3noc(-c4ccccc4)n3)c2)c1C | 6.9 | 72.6* | 24.1 | 25.7
CC(=O)NC(Cc1ccccc1)C(=O)NC1CCN(C(=O)c2ccc(C)cc2)CC1 (stereo not given) | -1.9 | 5.8 | 0.4 | -1.6
COc1ccc2c(Cl)c(C(=O)Nc3ccc(S(=O)(=O)N(C)Cc4ccccc4)cc3)sc2c1 | 0.6 | 2.1 | 8.9 | 42.1*
CC(=O)c1ccc(S(=O)(=O)N2CCC3(CC2)NC(=O)c2ccccc2N3)cc1 | 0.0 | 32.5* | 8.4 | 21.4
O=C(Nc1nnc(-c2cccs2)o1)C(c1ccccc1)c1ccccc1 | 1.5 | -7.6 | 6.4 | 13.1
Cc1cc(NC(=O)c2cc(-c3cccnc3)n[nH]2)ccc1Br | 15.9 | 97.6* | 38.7* | 38.3*
O=C(Cc1nnc(-c2ccc3ncccc3c2)o1)Nc1ccccc1 | 0.0 | -3.2 | -3.8 | -6.1
Cc1cccc(C)c1OCCN1C(=O)C2CN(C(N)=O)CCN2C1=O (stereo not given) | 2.6 | 1.3 | 0.0 | -0.5
Cc1ccc(NS(=O)(=O)c2cccc(C(=O)NC3CCN(Cc4ccccc4)CC3)c2)c(C)c1 | 6.6 | -0.9 | 2.2 | 0.0
O=C(Nc1cccnc1)C1Cn2ccnc2C2(CCN(Cc3ccccc3)CC2)O1 (stereo not given) | -3.4 | -47.3 | -0.4 | -5.7
O=S(=O)(c1ccc(-c2cc(C(F)(F)F)on2)s1)N(Cc1ccccn1)Cc1ccccn1 | -0.4 | -40.8 | -26.3 | 1.0
O=C(Cn1c(=O)[nH]c2ccccc2c1=O)NC1CCCC1 | 1.8 | 0.2 | 1.7 | -0.1
COc1ccc(C(C)C)cc1S(=O)(=O)Nc1cccc(C)n1 | 5.7 | 13.8 | 6.3 | 0.0
O=C(c1cc(-c2ccccc2)n[nH]1)N1CCC(Nc2cccnc2)C1 (stereo not given) | -8.5 | 58.4* | -8.4 | -9.9
COc1ccc2c(c1)c(CC(=O)Nc1ccc3c(c1)OCCO3)c(C)n2C(=O)c1ccc(Cl)cc1 | 4.0 | 5.0 | -2.4 | 7.5
COc1ccc(-n2ccn3c(CCC(=O)Nc4cccc(C)c4)nnc3c2=O)cc1 | 4.3 | 36.2* | 1.5 | 26.4
CCN1CCC2(CN(CCOC)CC23CCN(C(=O)Nc2ccc(Cl)cc2)CC3)C1=O (stereo not given) | -1.3 | -67.8 | -2.4 | 1.7
O=C(NCc1ccc(Br)cc1)c1cc(-c2cccnc2)n[nH]1 | 3.4 | 90.5* | 28.6 | 21.4
COc1ccc(Cl)cc1C(=O)NNC(=O)c1cc(-c2ccccc2)n[nH]1 | -0.1 | 85.1* | 15.2 | 40.4*
Cc1cccc(NC(=O)CCc2nnc3c(=O)n(-c4ccc(C)c(C)c4)ccn23)c1 | -1.0 | 35.5* | 4.1 | 0.2
Cc1ccc(NC(=O)CCc2nnc3c(=O)n(-c4cc(C)cc(C)c4)ccn23)cc1 | 0.2 | 42.2* | 9.5 | 8.8
O=C(O)CC1SC(c2cccc(Cl)c2)=NC1=O (stereo not given) | -4.3 | -2.8 | -6.1 | -2.4
CCc1ccc(NC(=O)CSc2ccc(N3CCC(C(=O)NC4CC4)CC3)nn2)cc1 | 5.2 | 80.6* | 10.3 | 10.3
Cc1cccc(CC(=O)N2C[C@@H]3C[C@H](NS(C)(=O)=O)[C@H]2C3)c1 | -1.9 | 1.8 | nt | -3.0
COc1ccccc1CNC(=O)CCn1c(=O)c2ccccc2n(Cc2ccccc2C#N)c1=O | 0.5 | 1.7 | 4.9 | 3.8

Assay outcomes deposited in PubChem by Buhrlage Lab, Dana-Farber Cancer Institute and Novartis Institutes for BioMedical Research (Cambridge, Mass).
